# Assay results reported in PubChem BioAssay (EPA / NIEHS).
# Records with an inconclusive call do not appear. The source made the active and inactive calls. How the source made its calls, unless noted: active means hit-call score of the fitted dose curve at least 0.9, where 1 is the maximum; inconclusive means response in the unintended direction; inactive means score below 0.9.
# Legend:
# [1] = molecular target: Nucleoli Translocation, AR (gene 367) (UniProt P10275); assay: UPITT_HCI_U2OS_AR_TIF2_Nucleoli_Antagonist: University of Pittsburgh U2OS Androgen Receptor-Transcriptional Intermediary Factor 2 (AR-TIF2) Antagonism High Content Imaging Assay for Nucleoli Translocation (AID 2283997)
# Summary of the method: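 Measured quantity was AR-RFP fluorescence localized to nucleoli in engineered U2OS cells also bearing TIF2-GFP, acquired on automated high-content imagers. Primary testing used 20 uM compound; actives were confirmed in triplicate wells.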
# [2] = molecular target: Nucleoli Translocation, AR (gene 367) (UniProt P10275); assay: UPITT_HCI_U2OS_AR_TIF2_Nucleoli_Agonist: University of Pittsburgh U2OS Androgen Receptor-Transcriptional Intermediary Factor 2 (AR-TIF2) Agonism High Content Imaging Assay for Nucleoli Translocation (AID 2283998)
# Summary of the method: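 Red-tagged human androgen receptor co-expressed with GFP-tagged TIF2 serves as the binding reporter. Primary testing used 20 uM final (0.2% DMSO); follow-up dose response covered 0.195 to 50 uM final (0.5% DMSO).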
# [3] = molecular target: Ratio of Nucleoli Translocation and Cytoplasm, AR (gene 367) (UniProt P10275); assay: UPITT_HCI_U2OS_AR_TIF2_Nucleoli_Cytoplasm_Ratio_Antagonist: University of Pittsburgh U2OS Androgen Receptor-Transcriptional Intermediary Factor 2 (AR-TIF2) Antagonism High Content Imaging Assay for Ratio of Nucleoli Translocation and Cytoplasm (AID 2283999);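 further: antagonists lower the DHT-driven ratio of nucleolar to cytoplasmic red signal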
# Summary of the method: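 U2OS cells expressing RFP-tagged human AR and GFP-tagged TIF2; compounds tested at 20 uM final (0.2% DMSO) in primary screen, 0.195–50 uM (0.5% DMSO) for concentration response. Readout: nucleolar-to-cytoplasmic red fluorescence ratio by high-content imaging, fitted relative to DHT.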
# [4] = molecular target: Ratio of Nucleoli Translocation and Cytoplasm, AR (gene 367) (UniProt P10275); assay: UPITT_HCI_U2OS_AR_TIF2_Nucleoli_Cytoplasm_Ratio_Agonist: University of Pittsburgh U2OS Androgen Receptor-Transcriptional Intermediary Factor 2 (AR-TIF2) Agonism High Content Imaging Assay for Ratio of Nucleoli Translocation and Cytoplasm (AID 2284000);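 further: hits raise the red nucleolar to cytoplasm ratio above vehicle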
# Summary of the method: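 Read-out first: nucleolar-to-cytoplasm ratio of red (AR-RFP) signal, quantified by high-content imaging in U2OS cells co-expressing TIF2-GFP. Activity is scored as signal increase over DMSO. Single-point screening used 20 uM final (0.2% DMSO).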
# [5] = CCTE_Harrill_HTTr_Viability_MCF7: CCTE's 6-hour Cell Viability Assessment for the High-Throughput Transcriptomics (HTTr) Platform, in MCF-7 cells cultured in DMEM + 10% fetal bovine serum, Harrill Lab (AID 2284010; active means hit-call score of the fitted dose curve at least 0.9, where 1 is the maximum; inactive means score below 0.9)
# Summary of the method: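 Membrane integrity was scored by high-content imaging of propidium iodide dye exclusion after a 6 h exposure across an eight-point dilution series. Data were fitted bidirectionally relative to DMSO as negative control and baseline.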
# [6] = CCTE_Harrill_HTTr_CellCount_MCF7: CCTE's Cell Proliferation Assessment for the High-Throughput Transcriptomics (HTTr) Platform, Harrill Lab (AID 2284012);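 further: cells exposed to compound for six hours; intended direction is loss of nuclei count meaning fewer cells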
# Summary of the method: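 MCF-7 cells were exposed for 6 h to an eight-point dilution series; Hoechst-labeled nuclei were counted by high content imaging. Curves were fitted bidirectionally against DMSO as negative control and baseline, with signal loss indicating reduced cell count.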
# DIO1 (gene 1733) = assay: CCTE_GLTED_hDIO1: CCTE's human Deiodinase 1 (DIO1) Inhibition Assay, Great Lakes Toxicology and Ecology Division (GLTED) Lab (AID 2283987);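 further: isolated human DIO1 enzyme in a cell-free setup rather than cells; enzyme activity read as free iodide liberated from substrate via Sandell-Kolthoff colorimetry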
# Summary of the method: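 Cell-free hDIO1 assay, triplicate plates. Absorbance of the Sandell-Kolthoff reaction reports enzyme-liberated iodide; iodinated chemicals or nitrite, iron and thiocyanate may interfere.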
# [7] = CCTE_Shafer_MEA_acute_spike_number: CCTE's Neural Acute Assay for Total Number of Spikes, Shafer Lab (AID 2284008; active means hit-call score of the fitted dose curve at least 0.9, where 1 is the maximum; inactive means score below 0.9;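 further: curve fitted for decrease in spike count so AC50 reflects inhibitors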)
# Summary of the method: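 Cortical neurons from rat, matured to DIV 13 or 15 on microelectrode arrays, are recorded at 37 C before and during 40-min exposure to 0.03-40 uM compound. Wells need >/= 10 active electrodes.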
# [8] = CCTE_Shafer_MEA_acute_firing_rate_mean: CCTE's Neural Acute Assay for Mean Firing Rate, Shafer Lab (AID 2284009; active means hit-call score of the fitted dose curve at least 0.9, where 1 is the maximum; inactive means score below 0.9;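 further: analyzed for loss of signal so actives lower firing rate relative to DMSO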)
# Summary of the method: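 Percent change in well-mean firing rate was derived from extracellular spikes detected at 8x rms noise (300-5000 Hz band-pass) before and after a 40-min compound exposure. Cultures were primary rat cortical neurons, tested at 0.03-40 uM.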
# [9] = CCTE_Shafer_MEA_acute_burst_number: CCTE's Neural Acute Assay for Single-Electrode Bursts, Shafer Lab (AID 2284013; active means hit-call score of the fitted dose curve at least 0.9, where 1 is the maximum; inactive means score below 0.9)
# Summary of the method: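 Spontaneous network activity of primary rat cortical neurons was recorded extracellularly on microelectrode arrays at 37 C, with 40-min periods before and during exposure to 0.03-40 uM compound on DIV 13 or 15.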
# [10] = CCTE_Shafer_MEA_acute_burst_duration_mean: CCTE's Neural Acute Assay for Mean Burst Duration, Shafer Lab (AID 2284014; active means hit-call score of the fitted dose curve at least 0.9, where 1 is the maximum; inactive means score below 0.9;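 further: hits are decreases in mean burst duration relative to DMSO controls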)
# Summary of the method: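 Read-out is the per-well percent change in mean burst duration (first to last spike within a single-electrode burst) between 40-min recordings before and after compound. Cultures were primary rat cortical neurons on MEAs, dosed at 0.03-40 uM on DIV 13 or 15.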
# [11] = CCTE_Shafer_MEA_acute_per_burst_spike_number_mean: CCTE's Neural Acute Assay for Average Number of Spikes Per Burst, Shafer Lab (AID 2284015; active means hit-call score of the fitted dose curve at least 0.9, where 1 is the maximum; inactive means score below 0.9;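 further: hits are decreases in mean spikes per burst versus baseline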)
# Summary of the method: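 We recorded spontaneous network firing of rat cortical neurons for 40 min before and 40 min during exposure to compound at 0.03-40 uM, at 37 C. Spikes were detected adaptively at 8x rms noise, and the change in average spikes per burst was fitted against DMSO.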
# [12] = CCTE_Shafer_MEA_acute_interburst_interval_mean: CCTE's Neural Acute Assay for Mean Interburst Interval, Shafer Lab (AID 2284016; active means hit-call score of the fitted dose curve at least 0.9, where 1 is the maximum; inactive means score below 0.9;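 further: percent change of mean interburst interval versus each well's own pre-dose baseline; curves fitted for decrease in interburst interval relative to DMSO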)
# Summary of the method: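 MEA recording of spontaneous network bursting in primary rat cortical cultures; mean interburst interval was compared before and after a 40-min compound exposure (0.03-40 uM) and expressed as percent change, relative to DMSO.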
# [13] = CCTE_Shafer_MEA_acute_burst_percentage_mean: CCTE's Neural Acute Assay for Percentage of Spikes in a Burst, Shafer Lab (AID 2284017; active means hit-call score of the fitted dose curve at least 0.9, where 1 is the maximum; inactive means score below 0.9;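 further: curve fitted for loss of signal so potency reflects decreased burst percentage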)
# Summary of the method: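 Compounds were tested at 0.03-40 uM on primary rat cortical neuron networks grown over microelectrodes, with at least three wells per compound. Spontaneous firing was recorded for 40 min before and 40 min after dosing, and the change in burst percentage was computed per well.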
# [14] = CCTE_Shafer_MEA_acute_burst_percentage_std: CCTE's Neural Acute Assay for Standard Deviation of Burst Percentage, Shafer Lab (AID 2284018; active means hit-call score of the fitted dose curve at least 0.9, where 1 is the maximum; inactive means score below 0.9;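 further: fitted in the negative direction so actives lower burst percentage SD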)
# Summary of the method: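 Value is percent change from baseline in the across-electrode SD of spikes-in-bursts percentage, wells with >/= 10 active electrodes. Acute 40-min exposure to 0.03-40 uM on DIV 13 or 15 rat cortical cultures, recorded at 37 C after 40-min baseline.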
# THRA (gene 7067) = THRA (gene 7067) (UniProt P10827); assay: TOX21_TRA_COA_Agonist_Followup_ratio: Tox21 Thyroid Hormone Receptor alpha Agonism through Coactivator Recruitment Follow-Up Assay, Ratio (AID 2283948; active means hit-call score of the fitted dose curve at least 0.9, where 1 is the maximum; inactive means score below 0.9)
# Summary of the method: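 First, compound was incubated with 2.5 nM GST-TRα LBD in 0.10% BSA. Next, 200 nM fluorescein-SRC-2 and 2 nM Tb-anti-GST antibody were added. Finally, the 520:495 nm ratio was normalized to DMSO and T3 controls.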
# THRB (gene 7068) = THRB (gene 7068) (UniProt P10828); assay: TOX21_TRB_COA_Agonist_Followup_ratio: Tox21 Thyroid Hormone Receptor beta Agonism through Coactivator Recruitment Follow-Up Assay, Ratio (AID 2283963; active means hit-call score of the fitted dose curve at least 0.9, where 1 is the maximum; inactive means score below 0.9)
# Summary of the method: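 Agonism is measured as coactivator recruitment in a purified-protein TR-FRET format, using GST-TRβ LBD at 5.0 nM, fluorescein-SRC-2 peptide at 200 nM and Tb-labeled anti-GST antibody at 2 nM. Values are 520:495 nm ratios relative to DMSO (0%) and T3 (100%).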
# [15] = TOX21_TR_RXR_BLA_Agonist_Followup_viability: Viability Assessment in the Tox21 Thyroid Hormone Receptor beta Retinoid X Receptor alpha (RXRa) Agonism Beta-lactamase (BLA) Follow-Up Assay (AID 2283970)
# Summary of the method: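 RXRa-UAS-bla HEK293T cells seeded at 2,500/well in phenol red-free DMEM with 2% charcoal-stripped FBS, exposed to compound 16h at 37C/5% CO2 in qHTS. Viability read by CellTiter-Glo ATP luminescence; bidirectional fitting against DMSO baseline, signal loss indicating cytotoxicity.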
# Nucleoli Translocation, AR (gene 367), sequence (P10275 whole entry, looked up): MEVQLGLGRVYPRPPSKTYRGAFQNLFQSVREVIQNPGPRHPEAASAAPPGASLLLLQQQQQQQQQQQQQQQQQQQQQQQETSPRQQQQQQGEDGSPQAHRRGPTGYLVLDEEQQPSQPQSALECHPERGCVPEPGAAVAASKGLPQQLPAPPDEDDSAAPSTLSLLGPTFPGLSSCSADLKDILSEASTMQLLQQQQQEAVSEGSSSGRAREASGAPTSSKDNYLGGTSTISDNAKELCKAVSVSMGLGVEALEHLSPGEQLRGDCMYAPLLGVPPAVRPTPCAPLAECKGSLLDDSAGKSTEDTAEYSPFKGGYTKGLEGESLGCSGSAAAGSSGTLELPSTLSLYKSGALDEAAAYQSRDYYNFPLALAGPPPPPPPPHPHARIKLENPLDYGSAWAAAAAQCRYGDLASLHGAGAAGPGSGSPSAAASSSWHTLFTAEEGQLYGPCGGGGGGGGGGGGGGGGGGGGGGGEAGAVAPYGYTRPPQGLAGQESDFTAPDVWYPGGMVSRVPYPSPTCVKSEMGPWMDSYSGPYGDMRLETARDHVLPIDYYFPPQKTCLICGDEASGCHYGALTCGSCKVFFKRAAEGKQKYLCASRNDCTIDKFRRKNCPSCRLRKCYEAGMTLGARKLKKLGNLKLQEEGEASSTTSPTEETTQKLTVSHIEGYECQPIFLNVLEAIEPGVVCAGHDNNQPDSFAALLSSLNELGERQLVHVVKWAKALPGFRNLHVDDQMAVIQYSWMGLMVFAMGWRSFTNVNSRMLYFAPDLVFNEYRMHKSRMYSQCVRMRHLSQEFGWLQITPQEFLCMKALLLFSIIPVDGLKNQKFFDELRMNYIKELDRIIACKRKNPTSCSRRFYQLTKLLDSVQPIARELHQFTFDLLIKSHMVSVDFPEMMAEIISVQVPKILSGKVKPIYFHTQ
# Ratio of Nucleoli Translocation and Cytoplasm, AR (gene 367), sequence (P10275 whole entry, looked up): as above
# THRB (gene 7068), sequence (P10828 whole entry, looked up, the tested form may be a part): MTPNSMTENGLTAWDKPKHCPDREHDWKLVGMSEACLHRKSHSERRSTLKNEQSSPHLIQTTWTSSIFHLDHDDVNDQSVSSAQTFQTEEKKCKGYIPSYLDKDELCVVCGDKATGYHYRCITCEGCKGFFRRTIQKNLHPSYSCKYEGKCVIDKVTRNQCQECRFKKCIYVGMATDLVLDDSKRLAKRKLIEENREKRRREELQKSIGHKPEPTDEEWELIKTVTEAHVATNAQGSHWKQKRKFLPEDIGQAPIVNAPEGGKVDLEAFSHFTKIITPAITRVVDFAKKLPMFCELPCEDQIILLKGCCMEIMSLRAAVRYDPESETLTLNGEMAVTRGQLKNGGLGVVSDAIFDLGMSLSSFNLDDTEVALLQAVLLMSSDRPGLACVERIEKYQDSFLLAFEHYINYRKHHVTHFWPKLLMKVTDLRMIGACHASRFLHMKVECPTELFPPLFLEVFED
# THRA (gene 7067), sequence (P10827 whole entry, looked up, the tested form may be a part): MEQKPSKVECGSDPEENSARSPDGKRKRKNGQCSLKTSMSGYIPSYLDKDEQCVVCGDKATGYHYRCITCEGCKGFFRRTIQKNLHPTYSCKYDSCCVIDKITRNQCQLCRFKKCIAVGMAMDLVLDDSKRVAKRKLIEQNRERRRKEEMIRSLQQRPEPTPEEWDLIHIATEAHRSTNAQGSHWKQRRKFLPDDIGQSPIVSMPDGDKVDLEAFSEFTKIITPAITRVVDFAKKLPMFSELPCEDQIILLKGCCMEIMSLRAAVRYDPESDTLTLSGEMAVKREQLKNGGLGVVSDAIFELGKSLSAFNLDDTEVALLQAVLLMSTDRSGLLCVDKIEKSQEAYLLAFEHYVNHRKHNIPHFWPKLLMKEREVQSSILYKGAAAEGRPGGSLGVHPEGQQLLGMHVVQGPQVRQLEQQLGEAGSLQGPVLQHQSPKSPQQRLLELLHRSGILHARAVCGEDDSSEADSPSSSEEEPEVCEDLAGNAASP
compound,measurement,setting,value
CCc1ccc(C)nc1,outcome,[1],inactive
same,outcome,[2],inactive
same,outcome,[3],inactive
same,outcome,[4],inactive
same,outcome,[5],inactive
same,outcome,[6],inactive
CCCCCCCCCc1ccc(OCCO)cc1,outcome,[1],inactive
same,outcome,[2],inactive
same,outcome,[3],inactive
same,AC50,[4],75.5 µM (active)
same,outcome,[5],inactive
same,outcome,[6],inactive
C=CC(=O)OCC(F)(F)C(F)(F)C(F)(F)COC(=O)C=C,AC50,DIO1 (gene 1733),19.6 µM (active)
CSc1ccc(Cl)cc1,outcome,[5],inactive
CC(C)(C)c1cc(CCC(=O)OCC(COC(=O)CCc2cc(C(C)(C)C)c(O)c(C(C)(C)C)c2)(COC(=O)CCc2cc(C(C)(C)C)c(O)c(C(C)(C)C)c2)COC(=O)CCc2cc(C(C)(C)C)c(O)c(C(C)(C)C)c2)cc(C(C)(C)C)c1O,outcome,[5],inactive
same,outcome,[6],inactive
CSc1ccc(O)cc1C,outcome,[5],inactive
same,outcome,[6],inactive
CCN=C1C=CC(=C(c2ccc(N(CC)CC)cc2)c2ccc(N(CC)CC)cc2)c2ccccc21,AC50,[1],1.4 µM (active)
same,AC50,[3],4.7 µM (active)
same,outcome,[4],inactive
same,AC50,[7],0.559 µM (active)
same,AC50,[8],0.559 µM (active)
same,outcome,[5],inactive
same,AC50,[6],92.2 µM (active)
same,AC50,[9],0.545 µM (active)
same,outcome,[10],inactive
same,AC50,[11],0.518 µM (active)
same,AC50,[12],0.361 µM (active)
same,AC50,[13],0.549 µM (active)
same,outcome,[14],inactive
CCCCCCCCCCCCCCCCC,outcome,[5],inactive
O=C1C=CC(=O)N1c1ccccc1,AC50,[1],5.44 µM (active)
same,outcome,[2],inactive
same,AC50,[3],5.34 µM (active)
same,outcome,[4],inactive
C[C@]12CC[C@H]3C(=CCc4cc(O)ccc43)[C@@H]1CCC2=O,outcome,THRA (gene 7067),inactive
same,outcome,THRB (gene 7068),inactive
same,outcome,[15],inactive
same,AC50,[1],0.234 µM (active)
same,outcome,[2],inactive
same,AC50,[3],3.04 µM (active)
same,outcome,[4],inactive
same,outcome,[5],inactive
same,outcome,[6],inactive
CCCCCCCCCCCCCC[P+](CCCC)(CCCC)CCCC,AC50,DIO1 (gene 1733),11.5 µM (active)
same,AC50,[1],5.62 µM (active)
same,outcome,[2],inactive
same,AC50,[3],9.75 µM (active)
same,outcome,[4],inactive
CCCCCCCC/C=C\CCCCCCCC(=O)N(C)CC(=O)O,AC50,DIO1 (gene 1733),95.4 µM (active)
same,outcome,[5],inactive
same,outcome,[6],inactive
Cc1cc(=O)[nH]c(C(C)C)n1,outcome,[5],inactive
same,outcome,[6],inactive
C=C(C)C(=O)OCC(F)(F)C(F)(F)C(F)(F)C(F)F,AC50,DIO1 (gene 1733),25.5 µM (active)
F[Si-2](F)(F)(F)(F)F,outcome,[1],inactive
same,outcome,[2],inactive
same,outcome,[4],inactive
